The source of these data is ChEMBL document CHEMBL3988442, “University of Dundee, Small-Polar-MMV Screening Library” (2021).

Each structure is given as a SMILES string.

The target of test [1] is T1, Aspartate--tRNA(Asp/Asn) ligase (Mycobacterium tuberculosis (strain ATCC 25618 / H37Rv)) (UniProt P9WFW3). Further: in the data most compounds retested in dose-response had high values.
T1 sequence (whole entry): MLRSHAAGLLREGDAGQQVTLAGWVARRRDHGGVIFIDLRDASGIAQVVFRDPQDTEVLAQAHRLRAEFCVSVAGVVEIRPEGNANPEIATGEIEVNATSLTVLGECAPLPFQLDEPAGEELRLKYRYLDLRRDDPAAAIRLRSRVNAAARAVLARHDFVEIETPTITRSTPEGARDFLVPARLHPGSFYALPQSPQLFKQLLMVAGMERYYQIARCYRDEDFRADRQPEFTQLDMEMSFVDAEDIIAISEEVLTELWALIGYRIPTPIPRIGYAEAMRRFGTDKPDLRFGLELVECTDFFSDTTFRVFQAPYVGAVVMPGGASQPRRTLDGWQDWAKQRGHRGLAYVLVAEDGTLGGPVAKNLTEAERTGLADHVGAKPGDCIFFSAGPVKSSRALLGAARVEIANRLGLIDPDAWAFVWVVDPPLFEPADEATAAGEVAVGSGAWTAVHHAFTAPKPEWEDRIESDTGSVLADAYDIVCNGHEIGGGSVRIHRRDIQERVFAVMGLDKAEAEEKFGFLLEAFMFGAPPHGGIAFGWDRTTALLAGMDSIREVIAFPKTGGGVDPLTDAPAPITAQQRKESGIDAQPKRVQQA
Put plainly: Assay for Asp RNA synthetase-1 from Mycobacterium tuberculosis. Particulars: 30 µM. It is filed as functional. The arrangement: scale not given: direction of the effect not stated beside the values.

In test [2] the target is Shiga toxin 2 (Escherichia coli O157:H7) (UniProt P09385+P09386). The experiment in a line: E. coli 0.157:H7 Shiga Toxin SOP - stx2 screening assay. It is filed as functional. The arrangement: scale not given: direction of the effect not stated beside the values. Particulars: 30 µM.

For `Cc1cnn(CCNCc2nnc(C3CC3)o2)c1`, the figures for the Percent Effect in test [1] and in test [2] were 4.75% and -42.1%, respectively.
Turning to `CC(C)Cc1noc(CN2CCN(C(=O)c3cccc(F)c3)CC2)n1`, the values for the Percent Effect in test [1] and in test [2] were -0.41% and -17.7%, respectively.
`CN(CC(=O)N1CCN(c2ccccc2F)CC1)c1cnccn1`: the Percent Effect in test [1] came out at 0.903%; in test [2], 8.69%.
As to `O=C1COc2c(cccc2C(=O)N2CCCCC2Cn2cccn2)N1` (configuration not stated), the Percent Effect in test [1] is -0.721%; in test [2] it was 27.1%.
In the case of `CC(C)c1ccsc1C(=O)N1CCCN(Cc2cscn2)CC1`, the Percent Effect in test [1] turned out to be 6.6%; in test [2], 14.7%.
The corresponding values for `CNc1cc2c(nn1)CCN(C(=O)C1CCCc3ccccc31)C2` (configuration not stated) are 0.0571% and 4.77%.
Take `Cc1csc(C2CCCN(C(=O)c3cnc[nH]3)C2)n1` (configuration not stated): the results for the Percent Effect in test [1] and in test [2] were 5.76% and 16.6%, respectively.
For the compound `COc1cc2nc(C)n(CC(=O)O)c(=O)c2cc1OC`, the values for the Percent Effect in test [1] and in test [2] were 1.68% and -6.96%, respectively.
The corresponding values for `CCn1c(Cn2cncn2)nnc1C1CCN(Cc2ccc(C)o2)CC1` are -3.48% and 18.7%.
The corresponding values for `CCOc1nc2cccnc2n(CC(=O)NCCOC)c1=O` are -2.81% and -9.03%.
As to `CCOCC(O)CN1CCN(C(=O)C2CC2)CC1` (configuration not stated), the values for the Percent Effect in test [1] and in test [2] were 1.82% and 21.4%, respectively.
The corresponding values for `Cc1nc(CN2CCCC(N(C)Cc3c(C)noc3C)C2)no1` (configuration not stated) are -5.45% and 18.6%.
The corresponding values for `COc1cccc(N2CCN(CC(O)c3ccc(C)cc3)CC2)c1` (configuration not stated) are 8.45% and 10.4%.
The corresponding values for `CCc1cnc(CN(C)C2CCN(CCc3ccccn3)C2)o1` (configuration not stated) are 0.0557% and -7.08%.
On to `CCn1cnnc1C1CCN(C(=O)c2ccc3cc[nH]c3c2)CC1`, for which the Percent Effect in test [1] was -3%; in test [2] it was -9.96%.
The corresponding values for `COc1ccc(NC(=O)C(c2cccc(F)c2)N2CCOCC2)cc1` (configuration not stated) are 5.63% and -8.77%.
The corresponding values for `CC(COc1ccc(F)cc1F)NC(=O)NCCN1CCOCC1` (configuration not stated) are -1.71% and -3.82%.
The corresponding values for `CCCc1cc(C(=O)N2CCCC(n3ccnc3C)C2)[nH]n1` (configuration not stated) are -3% and -5.55%.
With `Cc1csc(NC(=O)CN(C)CC2CCCN2c2cccnn2)n1` (configuration not stated), the Percent Effect in test [1] is 3.48%; in test [2] it was -23.1%.
`CCN1CCC2(CCC(=O)N2Cc2cccc(C)n2)CC1`: the Percent Effect in test [1] was -3.94%; in test [2] it was 1.16%.
The corresponding values for `Cc1noc(C)c1CN(C)CCC(=O)N1CCc2sccc2C1` are 5.92% and -16%.
As to `O=C(NCCCO)C1CC(=O)N(c2n[nH]c3cccc(F)c23)C1` (configuration not stated), the Percent Effect in test [1] was 0.29%; in test [2] it was -34.7%.
The corresponding values for `Cc1nc(C)n(CC2CN(CCCOc3ccccc3C)CCO2)n1` (configuration not stated) are 1.31% and 4.82%.
The corresponding values for `CN(CCNC(=O)c1scnc1Cl)c1ccccc1` are 2.87% and -17.4%.
The corresponding values for `Cc1cccc(CN2CCC3(CCN(c4ccccn4)C3)C2=O)c1` (configuration not stated) are 0.319% and -2.5%.
For `Cc1nc(CNC(C)c2ccc(OCC(=O)NC3CC3)cc2)cs1` (configuration not stated), the figures for the Percent Effect in test [1] and in test [2] were 2.43% and -66.5%, respectively.
The corresponding values for `CCc1nccn1-c1cncc(C2CCCN2Cc2cccnc2)n1` (configuration not stated) are 5.87% and -37.2%.
In the case of `O=C1NCCN1C1CCN(Cc2nc(-c3ccoc3)no2)CC1`, the Percent Effect in test [1] is -7.34%; in test [2], -21.2%.
The corresponding values for `CCNS(=O)(=O)c1ccc(C)c(C(=O)N(C)Cc2ccco2)c1` are 2.92% and 0.315%.
The corresponding values for `COc1cccc(-c2nc(C)c(C(=O)N[C@@H](C)C(=O)O)s2)c1` are -1.66% and -52%.
The corresponding values for `CCC(CC)NC(=O)Cn1nc(C)nc1-c1ccccc1` are -2.19% and 23%.
Take `O=S(=O)(NCC1(O)CCOc2ccccc21)c1cccs1` (configuration not stated): the Percent Effect in test [1] was -0.546%; in test [2] it was -8.71%.
The corresponding values for `CNc1cc(N2CCCC2CNCc2cnc(C)cn2)ncn1` (configuration not stated) are -0.989% and -46%.
The corresponding values for `CCn1cc(NC(=O)C2CCN(CC(=O)N3CCOCC3)CC2)cn1` are -3.23% and 21.6%.
The corresponding values for `O=C(CN1CCN(CC(O)C2CC2)CC1)NCc1ccc(F)cc1` (configuration not stated) are -0.889% and -4.46%.
In the case of `CCn1nc(C)c2nc(C(C)C)nc(NCCCO)c21`, the Percent Effect in test [1] is 3.48%; in test [2], -3.03%.
